# Data: PubChem BioAssay (Tox21)
# Several values for one entry are separate records, joined by “and”; a condition that tells them apart may be missing. Identical values can stand only once. Inconclusive results are not listed. Entries that show only a call come without a potency. Some compounds were tested as several samples or in several runs, with calls that do not always agree. Activity calls are given as the source filed them. Unless noted, calls follow the shape of the full dose curve.
# Key:
# [1] = qHTS assay to identify small molecule agonists of the vitamin D receptor (VDR) signaling pathway - cell viability counter screen (AID 743224; active = well fitted curve in the direction sought with a large enough effect in the repeat runs; an effect the other way counts as inactive or inconclusive; also: nearly all actives have a fitted effect of over 50% in size; also: potency is read from the fitted curve at half-maximal effect)
# In short: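 VDR-bla cell line, quantitative HTS format; 16 h compound incubation (37C, 5% CO2); ATP-based CellTiter-Glo luminescence measured in the reporter assay wells.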
# [2] = qHTS assay to identify small molecule antagonists of the vitamin D receptor (VDR) signaling pathway - cell viability counter screen (AID 743225; active = well fitted curve in the direction sought with a large enough effect in the repeat runs; an effect the other way counts as inactive or inconclusive; also: nearly all actives have a fitted effect of over 50% in size)
# In short: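 VDR-bla HEK 293T cells, 4 h pre-incubation at 37C, then compound plus 1-alpha,25-dihydroxyvitamin D3 (3 nM final) for 16 h. After the beta-lactamase FRET read, CellTiter-Glo was added to the same wells; luminescence after 30 min at room temperature.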
# [3] = qHTS assay to identify small molecule agonists of the NFkB signaling pathway (AID 1159509; active = well fitted curve in the direction sought with a large enough effect in the signal ratio in the repeat runs, not every such curve was filed as active; the % refers to the signal ratio; also: series mostly up to about 61 µM)
# In short: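 After overnight attachment, reporter cells received test compounds, DMSO or positive controls and were incubated 5 hr at 37 C. FRET substrate was then added for 1.5 hr at room temperature before dual-emission fluorescence reading.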
# [4] = qHTS assay to identify small molecule agonists of the NFkB signaling pathway - cell viability counter screen (AID 1159515); also: series mostly up to about 61 µM; nearly all actives have a fitted effect of over 55% in size
# In short: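 Viability in NFkB-bla ME-180 cells was measured by CellTiter-Glo luminescence, 30 min room temperature, in wells already treated 5 hr with compounds and read for reporter FRET.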
# [5] = qHTS assay to identify small molecule agonists of the endoplasmic reticulum stress response signaling pathway (AID 1159516; active = well fitted activation curve with a large enough effect in the signal ratio in the repeat runs, not every such curve was filed as active; the % refers to the signal ratio)
# In short: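 ER stress element reporter (bla) in HeLa. 1,500 cells/well, overnight attachment; 5 hr compound; 2 hr RT substrate; dual-emission fluorescence.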
# [6] = qHTS assay to identify small molecule agonists of the endoplasmic reticulum stress response signaling pathway - cell viability counter screen (AID 1159517);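 also: HeLa cells carrying an ER stress response element beta-lactamase reporter; series mostly up to about 61 µM; nearly all actives have a fitted effect of over 50% in size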
# In short: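 Counter-screen wells were identical to the reporter wells. Cells were plated at 1,500 per well and dosed for 5 hr, then read for luminescence 30 min after CellTiter-Glo addition.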
# [7] = qHTS assay to identify small molecule antagonists of the retinoid-related orphan receptor gamma (ROR-gamma) signaling pathway - cell viability counter screen (AID 1159520; active = well fitted curve in the direction sought with a large enough effect in the repeat runs; an effect the other way counts as inactive or inconclusive; also: nearly all actives have a fitted effect of over 50% in size)
# In short: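 Tet-on ROR gamma CHO cells were given compounds for 2 hr, then doxycycline hyclate at 1 uM final, and incubated 16 hr at 37 C. Viability was measured as ATP content by CellTiter-Glo luminescence.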
# [8] = qHTS assay to identify small molecule agonists of the AP-1 signaling pathway (AID 1159526)
# [9] = qHTS assay to identify small molecule agonists of the AP-1 signaling pathway - cell viability counter screen (AID 1159525); also: nearly all actives have a fitted effect of over 55% in size; also: potency is read from the fitted curve at half-maximal effect
# In short: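 AP-1-bla ME-180 cells in Opti-MEM with 0.5% dialyzed FBS, compound exposure 5 h at 37 C in 15-point titration. Viability read in the same wells as ATP content by CellTiter-Glo luminescence, normalised to tetra-n-octylammonium bromide and DMSO controls.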
# [10] = target: Nuclear receptor ROR-gamma (Homo sapiens) (UniProt P51449); test: qHTS assay to identify small molecule antagonists of the retinoid-related orphan receptor gamma (ROR-gamma) signaling pathway (AID 1159521; active = well fitted curve in the direction sought with a large enough effect in the repeat runs; an effect the other way counts as inactive or inconclusive; also: nearly all actives have a fitted effect of over 50% in size; also: potency is read from the fitted curve at half-maximal effect)
# In short: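 Tet-on RORγ CHO cells carrying a ROR response element–luciferase reporter were pretreated with compounds for 2 h, then induced with 1 uM (final) doxycycline hyclate for 16 h at 37 C. Antagonism was read as decreased ONE-Glo luminescence.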
SMILES,Potency [1],outcome [2],outcome [3],outcome [4],outcome [5],outcome [6],Potency [7],outcome [8],Potency [9],Potency [10],activation [8]
CCCCCC1=CCCC1=O,inactive,inactive,inactive,inactive,inactive,inactive,inactive,inactive,,,
O=S(=O)(O)c1ccc2ccccc2c1,inactive,inactive,inactive,inactive,inactive,inactive,inactive,inactive,inactive,,
C#C[C@]1(O)CC[C@H]2[C@@H]3CCC4=CC(=O)CC[C@@H]4[C@H]3CC[C@@]21C,inactive,inactive,inactive,inactive,inactive,inactive,inactive,inactive,,30.6 µM (active),
C=C(C)C(=O)OCCOCCOCCOC(=O)C(=C)C,inactive,inactive,inactive,inactive,inactive,inactive,inactive,inactive,,inactive,
C[C@H]1C[C@@H]2[C@H]([C@@H](O)C[C@@]3(C)[C@H]2CC[C@]3(O)C(=O)CO)[C@@]2(C)C=CC(=O)C=C12,inactive,inactive,inactive,inactive,inactive,inactive,,inactive,inactive,inactive,
O=C(O)CCCCCCCCCCC(=O)O,inactive,inactive,inactive,inactive,inactive,inactive,inactive,inactive,,inactive,
C=CCNC(N)=S,inactive,inactive,inactive,inactive,inactive,inactive,inactive,inactive,inactive,,
CCCCCCCCCCCCCCO,inactive,inactive,inactive,inactive,inactive,inactive,inactive,inactive,inactive,,
CC(=O)CC(=O)Nc1ccccc1C,inactive,inactive,inactive,inactive,inactive,inactive,inactive,inactive,,,
FC(F)(F)c1ccc(Cl)c(Cl)c1,inactive,inactive,inactive,inactive,inactive,inactive,,inactive,inactive,inactive,
CCCCCCCCC/C=C/CC1CC(=O)OC1=O (stereo not given),inactive,inactive,inactive,inactive,inactive,inactive,inactive,inactive,inactive,,
COc1ccc(Cl)cc1C(=O)NCCc1ccc(S(=O)(=O)NC(=O)NC2CCCCC2)cc1,inactive,inactive,inactive,inactive,inactive,inactive,inactive,inactive,,inactive,
O=C(O)c1ccc(C(=O)O)cc1,inactive,inactive,inactive,inactive,inactive,inactive,inactive,inactive,,inactive,
CCc1ccc(CCOc2ccc(CC3SC(=O)NC3=O)cc2)nc1 (stereo not given),inactive,inactive,inactive,inactive,inactive,inactive,inactive,inactive,inactive,,
Oc1cccc2ccccc12,inactive,inactive,inactive,inactive,inactive,inactive,inactive,inactive,,inactive,
O=c1[nH]c(=O)n([C@H]2CCCO2)cc1F,inactive,inactive,inactive,inactive,inactive,inactive,inactive,inactive,inactive,,
OCCOCCN1CCN(C2=Nc3ccccc3Sc3ccccc32)CC1,inactive,inactive,inactive,inactive,inactive,inactive,inactive,inactive,inactive,,
Cc1ccc(S(N)(=O)=O)cc1,inactive,inactive,inactive,inactive,inactive,inactive,inactive,inactive,,,
N[C@@H](Cc1cc(I)c(Oc2cc(I)c(O)c(I)c2)c(I)c1)C(=O)O,inactive,inactive,inactive,inactive,inactive,inactive,inactive,inactive,inactive,,

SMILES,Potency [1],outcome [2],outcome [3],outcome [4],outcome [5],outcome [6],Potency [7],outcome [8],Potency [9],Potency [10],activation [8]
C=C(C)C(=O)Nc1ccc(Cl)c(Cl)c1,inactive,inactive,inactive,inactive,inactive,inactive,inactive,inactive,,inactive,
CCCCCOC(C)=O,inactive and 49 µM (active),inactive,inactive,inactive,inactive,inactive,inactive,inactive,,,
Cc1ccc2oc(=O)ccc2c1,inactive,inactive,inactive,inactive,inactive,inactive,inactive,inactive,inactive,,
CN(C)CCC(c1ccccc1)c1ccccn1 (stereo not given),inactive,inactive,inactive,inactive,inactive,inactive,inactive,inactive,inactive,,
CCC(O)OC(O)CC (stereo not given),inactive,inactive,inactive,inactive,inactive,inactive,inactive,inactive,,,
C#CCN(C)Cc1ccccc1,inactive,inactive,inactive,inactive,inactive,inactive,inactive,inactive,inactive,,
CCCCC(CC)COC(=O)CS (stereo not given),inactive,inactive,inactive,inactive,inactive,inactive,inactive,inactive,inactive,,
C=C(C)C(=O)O[C@H]1C[C@@H]2CC[C@@]1(C)C2(C)C,inactive,inactive,inactive,inactive,inactive,inactive,,inactive,4.87 µM (active) and inactive,963 nM (active) and inactive,
O=c1[nH]nnc2ccccc12,inactive,inactive,inactive,inactive,inactive,inactive,,inactive,,inactive,
CC[C@H](C)C(=O)O[C@H]1C[C@@H](C)C=C2C=C[C@H](C)[C@H](CC[C@@H]3C[C@@H](O)CC(=O)O3)[C@H]21,inactive,inactive,inactive,inactive,inactive,inactive,,inactive,,982 nM (active) and 1.21 µM (active),
CC(C)(N)CO,inactive,inactive,inactive,inactive,inactive,inactive,,inactive,inactive,inactive,
CCCCCCCCCCCCCCCO,inactive,inactive,inactive,inactive,inactive,inactive,,inactive,inactive,inactive,
CCCCC(CC)COC(=O)C(C#N)=C(c1ccccc1)c1ccccc1 (stereo not given),inactive,inactive,inactive,inactive,inactive,inactive,,inactive,,,
C/C=C1/CC2C=CC1C2 (stereo not given),inactive,inactive,,inactive,inactive,inactive,inactive,inactive,,,
CCCCOC(=O)COc1ccc(Cl)cc1Cl,inactive,inactive,inactive,inactive,inactive,inactive,,inactive,,19.5 µM (active) and inactive,
C[Si](O[Si](C)(C)C)O[Si](C)(C)C,inactive,inactive,inactive,inactive,inactive,inactive,,inactive,,inactive,
COc1ccc2cc([C@H](C)C(=O)O)ccc2c1,inactive,inactive,inactive,inactive,inactive,inactive,,inactive,,inactive,
O=C(O)c1ccccc1C(c1ccc(O)cc1)c1ccc(O)cc1,inactive,inactive,inactive,inactive,inactive,inactive,,inactive,inactive,inactive,
CCCCCCOCCO,inactive,inactive,inactive,inactive,inactive,inactive,,inactive,inactive,,

SMILES,Potency [1],outcome [2],outcome [3],outcome [4],outcome [5],outcome [6],Potency [7],outcome [8],Potency [9],Potency [10],activation [8]
CCCCCC/C(C=O)=C\c1ccccc1,inactive,inactive,inactive,inactive,inactive,inactive,,inactive,inactive,inactive,
Cc1occc(=O)c1O,inactive,inactive,inactive,inactive,inactive,inactive,,inactive,inactive,inactive,
CC(C)c1ccc(S(=O)(=O)O)cc1,inactive,inactive,inactive,inactive,inactive,inactive,,inactive,inactive,inactive,
CC1CCC(C(C)C)C(O)C1 (stereo not given),inactive,inactive,inactive,inactive,inactive,inactive,,inactive,inactive,inactive,
CCC(O)OCCCOC (stereo not given),inactive,inactive,inactive,inactive,inactive,inactive,,inactive,,inactive,
O=[N+]([O-])c1ccc(/C=C/c2ccc([N+](=O)[O-])cc2S(=O)(=O)O)c(S(=O)(=O)O)c1,inactive,inactive,inactive,inactive,inactive,inactive,,inactive,inactive,inactive,
O=C(O)c1cc(O)c(O)c(O)c1,inactive,inactive,inactive,inactive,inactive,inactive,,inactive,inactive,inactive,
Cc1cnc(C(=O)NCCc2ccc(S(=O)(=O)NC(=O)NC3CCCCC3)cc2)cn1,inactive,inactive,inactive,inactive,inactive,inactive,,inactive,inactive,,
CCCCCCCCCCCCS,inactive,inactive,inactive,inactive,inactive,inactive,,inactive,inactive,inactive,
NNc1nncc2ccccc12,inactive,inactive,inactive,inactive,inactive,inactive,,,,inactive,-4.28% [at 15.8 µM] (inactive)
CCCCC(CC)CO (stereo not given),inactive,inactive,inactive,inactive,inactive,inactive,,inactive,,inactive,
CC(c1cc2ccccc2s1)N(O)C(N)=O (stereo not given),inactive,inactive,inactive,inactive,inactive,inactive,,inactive,inactive,,
CC(=O)Nc1cccc(O)c1,inactive,inactive,inactive,inactive,inactive,inactive,,inactive,,,
c1ccc2c(c1)ccc1ccccc12,inactive,inactive,inactive,inactive,inactive,inactive,,inactive,inactive,inactive,
CN(C)CCOCCN(C)C,inactive,inactive,inactive,inactive,inactive,inactive,,inactive,,inactive,
C=CCOC(=O)c1ccccc1C(=O)OCC=C,inactive,inactive,inactive,inactive,inactive,inactive,,inactive,inactive,inactive,
Cc1cc(C)c(C)cc1C,inactive,inactive,inactive,inactive,inactive,inactive,,inactive,,inactive,
OCc1cccnc1,inactive,inactive,,inactive,inactive,inactive,inactive,inactive,inactive,inactive,
